Laboratory results taken from PubChem BioAssay (NCI).
This is part of a sample that, as a whole, favours compounds with a hit. Of some 83,000 tested, about 20% had one in any assay.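 Single-dose data. Exposure time 48 hours. Values below 10 considered active.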 A number with no mark means an inactive call. Calls of active or inactive are those of the source.

Key:
Experiment in all cases: NCI-60 one-dose screen, 48 h (100 = growth as untreated, 0 = no growth, -100 = all killed)
Settings in all cases: 10 µM
RPMI-8226 leukemia = tested on: RPMI-8226 leukemia
OVCAR-8 ovarian = tested on: OVCAR-8 ovarian
OVCAR-5 ovarian = tested on: OVCAR-5 ovarian
OVCAR-4 ovarian = tested on: OVCAR-4 ovarian
SK-OV-3 ovarian = tested on: SK-OV-3 ovarian
IGROV1 ovarian = tested on: IGROV1 ovarian
OVCAR-3 ovarian = tested on: OVCAR-3 ovarian
HS 578T breast = tested on: HS 578T breast
NCI/ADR-RES ovarian = tested on: NCI/ADR-RES ovarian
T-47D breast = tested on: T-47D breast
BT-549 breast = tested on: BT-549 breast
MDA-MB-435 melanoma = tested on: MDA-MB-435 melanoma
SW-620 colon = tested on: SW-620 colon
MCF7 breast = tested on: MCF7 breast
HCT-116 colon = tested on: HCT-116 colon
HCC-2998 colon = tested on: HCC-2998 colon
KM12 colon = tested on: KM12 colon

| SMILES | growth (RPMI-8226 leukemia) | growth (OVCAR-8 ovarian) | growth (OVCAR-5 ovarian) | growth (OVCAR-4 ovarian) | growth (SK-OV-3 ovarian) | growth (IGROV1 ovarian) | growth (OVCAR-3 ovarian) | growth (HS 578T breast) | growth (NCI/ADR-RES ovarian) | growth (T-47D breast) | growth (BT-549 breast) | growth (MDA-MB-435 melanoma) | growth (SW-620 colon) | growth (MCF7 breast) | growth (HCT-116 colon) | growth (HCC-2998 colon) | growth (KM12 colon) |
| --- | --- | --- | --- | --- | --- | --- | --- | --- | --- | --- | --- | --- | --- | --- | --- | --- | --- |
| CCCCCCN(CCCCCC)CC(O)c1ccc2c3c(cccc13)CC2 (stereo not given) | 27.5% | 68.4% | 48.9% | 72.4% | 69.9% | 39.4% | 80.6% | 69.1% | 56.5% | 30.2% | 62.8% | 42.9% | 19.2% | 54.2% | 17.4% | 20.3% | 58% |
| CN(C)CCS(=O)(=O)CCN(C)C | 108% | 99.5% | 105% | 120% | 98.8% | 119% | 110% | 98.9% | 105% | 111% | 101% | 116% | 94.5% | 107% | 96.9% | 102% | 99.6% |
| CC(=O)c1cc(Cl)ccc1O | 105% | 109% | 94.3% | 120% | 111% | 116% | 102% | 104% | 104% | 99.7% | 105% | 101% | 95.9% | 105% | 102% | 97.4% | 96.2% |
| O=[N+]([O-])c1ccc(Oc2cc(Cl)c(Cl)cc2Cl)c(C(F)(F)F)c1 | 97.3% | 97.8% | 87% | 93.8% | 103% | 96.5% | 105% | 104% | 109% | 107% | 110% | 95.6% | 106% | 97.9% | 102% | 123% | 101% |
| COc1cc(-c2cc(/C=C3\C(=O)Nc4cc(Cl)ccc43)[nH]n2)cc(OC)c1OC | -28% (active) | 23.9% | 65% | 19% | 74.2% | 4.31% (active) | 40.6% | 12.6% | 10.2% | 24.9% | 47.6% | -0.685% (active) | 41.4% | -4.15% (active) | 14.2% | 70% | 9.09% (active) |
| COc1cc(-c2cc(/C=C/C(=O)c3ccc4c(c3)OCO4)[nH]n2)cc(OC)c1OC | -11.6% (active) | 76.6% | 83.3% | 76.6% | 99.2% | 98.5% | 77.7% | 86.6% | 78.5% | 40% | 60.9% | 31.2% | 47.4% | 17.3% | 31.4% | 103% | 18% |
| CC12O[C@H](C[C@@H](O)[C@H]1O)n1c3ccccc3c3c4c(c5c6ccccc6n2c5c31)C(=O)N(CCCN)C4=O | 40.2% | 33.9% | 97.2% | 61% | 41.8% | 17.9% | 37.8% | 43.4% | 101% | 24% | 72.9% | 32.5% | 20.4% | 12.2% | 13.4% | 44.8% | 38% |
| COc1ccc(-c2nn(-c3cccc(NC(=O)Nc4ccccc4)c3)cc2-c2ccncc2)cc1Cl | -35.3% (active) | 0.341% (active) | 35.5% | 41.4% | 80.5% | 33.3% | 39.4% | 31.9% | 22.4% | 30.9% | -40.9% (active) | -66.5% (active) | -19.7% (active) | 0.285% (active) | 5.36% (active) | -71.1% (active) | -16.2% (active) |
| CCOC(=O)C(=Cc1ccc(Br)cc1)C(=O)OCC | -34.3% (active) | -22.4% (active) | 5.97% (active) | 0.0605% (active) | 34% | -82.1% (active) | -35.1% (active) | -16.3% (active) | 10.6% | -16.7% (active) | -43.3% (active) | -4.37% (active) | -71.2% (active) | 0.372% (active) | -80.4% (active) | -82.2% (active) | -25.3% (active) |
| O=C(Nc1ccc(OS(=O)(=O)c2ccccc2)cc1)C12CC3CC(CC(C3)C1)C2 | 18.8% | 63% | 68% | 58.9% | 74% | 75.1% | 63.9% | 63.1% | 52.5% | 27% | 25.8% | 72.6% | 5.02% (active) | 32% | 32.8% | 26.1% | 28.4% |
